Growth data for 7 molecules are collected here from PubChem BioAssay (NCI).

Holding throughout (test): NCI-60 one-dose screen, 48 h (100 = growth as untreated, 0 = no growth, -100 = all killed)
Holding throughout (details): 10 µM unless noted

Experiment [1] has as its system HCT-15 colon.
For experiment [2], the system named is HT29 colon.
For experiment [3], the system named is SNB-75 CNS.
The test system of experiment [4] is SNB-19 CNS.
Experiment [5] deals with U251 CNS.
The test system of experiment [6] is PC-3 prostate.
Experiment [7] deals with SK-MEL-5 melanoma.
The subject of experiment [8] is UACC-62 melanoma.
Experiment [9] relates to LOX IMVI melanoma.
In experiment [10] the test system is SK-MEL-28 melanoma.
Experiment [11] has as its system SK-MEL-2 melanoma.
Experiment [12] deals with EKVX NSCLC.
Experiment [13] concerns SN12C renal.
Experiment [14] concerns UO-31 renal.
The subject of experiment [15] is TK-10 renal.
For experiment [16], the system named is ACHN renal.
Experiment [17] relates to CAKI-1 renal.
For experiment [18], the system named is CCRF-CEM leukemia.
Experiment [19] deals with MOLT-4 leukemia.

Each structure is given as a SMILES string. Compounds without any hit were thinned out: in the full panel of roughly 83,000, 20% have a hit.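 Single-concentration screen, 48 h exposure, 96-well plates. Endpoint: percent growth. Below 10 = active.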 Values without a mark were called inactive. Calls of active or inactive are those of the source.

In the case of `O=C(NCCc1ccccc1)Nc1ccc2cc3ccc(NC(=O)NCCc4ccccc4)cc3nc2c1`, the growth in experiment [1] was 97.1%; in experiment [2] it was 31.4%; in experiment [3] it was 17.1%; in experiment [4] it was -31.8% (active); in [5] it was -26.4% (active); in experiment [6], 19.3%. Also, the growth in [7] was 60.9%; in [8], -51.2% (active); in experiment [9] it was -79.8% (active); in experiment [10], -29.4% (active); in experiment [11] it was 0.339% (active); in experiment [12], 71.9%. In addition, the growth in experiment [13] is -40.1% (active); in experiment [14], 89.9%; in experiment [15], 99.2%; in experiment [16], 100%; in experiment [17] it was 86.6%; in experiment [18], 0.959% (active). In experiment [19], the growth is -46.4% (active).

With `C=CCN1C(=O)/C(=C/C(=O)OC)S/C1=N\NC(=O)c1cc2ccc1/C=C\c1ccc(cc1)/C=C\2`, the growth is 66.9% in experiment [1]; 46% in experiment [2]; 78.1% in experiment [3]; 84.7% in experiment [4]; 81.8% in [5]; 48.4% in experiment [6]. Further, the growth is 92.5% in experiment [7]; 77.2% in experiment [8]; 78.8% in experiment [9]; 102% in experiment [10]; 97.3% in experiment [11]; 90.8% in experiment [12]. In addition, the growth in [13] was 86.9%; in experiment [14] it was 75.4%; in experiment [15], 108%; in [16], 87.9%; in experiment [17], 87.8%; in experiment [18], 22.9%. The growth in experiment [19] was 35.4%.

For the molecule `CN(C)c1ccc(Nc2c3ccccc3nc3cc(NC(=O)CCN4CCCC4)ccc23)cc1`, the growth in experiment [1] is -18.4% (active); in [2], 1.99% (active); in [3], -0.0133% (active); in experiment [4], -7.13% (active); in experiment [5], -48.6% (active); in experiment [6], -25.4% (active). For the same molecule, the growth is 0.523% (active) in [7]; 15.5% in experiment [8]; -74.8% (active) in [9]; -34.7% (active) in [10]; 24% in [11]; 9.96% (active) in experiment [12]. Also, the growth is -7.36% (active) in [13]; -53.1% (active) in experiment [14]; -12.7% (active) in [15]; 1.64% (active) in experiment [16]; -47.6% (active) in experiment [17]; -15% (active) in [18]. Further, the growth in [19] is -8.89% (active).

With `Cc1cc2c(C(=O)NCC#N)cccc2n1-c1nc2c(c(NCc3ccccc3)n1)CCCC2`, the growth in experiment [1] is -52.8% (active); in experiment [2], -3.71% (active); in experiment [3], -11.4% (active); in [4], -49.1% (active); in experiment [5], -71% (active); in [6] it was -18.8% (active). The growth in experiment [7] is -93.4% (active); in experiment [8], -78.2% (active); in experiment [9], -85% (active); in [10] it was -28.2% (active); in [11], -44.7% (active); in [12], -18.8% (active). For the same molecule, the growth in [13] is -67.9% (active); in experiment [14], -84.3% (active); in experiment [15], -17.7% (active); in experiment [16], -4.35% (active); in experiment [17], -2.84% (active); in [18], 7.4% (active). In experiment [19], the growth was -15.6% (active).

In the case of `CC/C(=C\c1ccc(OC)cc1)C(=O)c1ccc(OC)cc1`, the growth was 92.7% in [1]; 90.3% in [2]; 77.3% in experiment [3]; 85.7% in [4]; 91.7% in [5]; 75.7% in experiment [6]. The growth in experiment [7] is 101%; in experiment [8], 78.7%; in experiment [9], 95.1%; in [10], 106%; in [11], 96%; in experiment [12], 103%. The growth in experiment [13] is 91.8%; in [14], 81.1%; in experiment [15] it was 91.9%; in experiment [16], 96.9%; in experiment [17], 69.6%; in [18], 45.6%. Further, in [19], the growth is 91.5%.

Regarding `COc1ccc(OC)c(-c2cc(-c3ccc(Cl)cc3)c3c(N)c(C(=O)c4ccc(Cl)cc4)sc3n2)c1`, the growth in [1] was 106%; in experiment [2], 91.1%; in experiment [3] it was 73.6%; in [4], 103%; in experiment [5], 101%; in [6], 81.4%. Besides, the growth is 107% in experiment [7]; 92.2% in experiment [8]; 98.3% in experiment [9]; 105% in experiment [10]; 94.2% in experiment [11]; 93.8% in [12]. Also, the growth in experiment [13] was 101%; in experiment [14], 75.4%; in [15], 102%; in experiment [16], 97.4%; in [17], 88.5%; in [18], 88.7%. Besides, in experiment [19], the growth was 103%.

With `C=CC(=O)N[C@@H](/C=C/C(=O)OCC)Cc1ccc(-c2cc(Cl)cc(Cl)c2)cc1`, the growth in experiment [1] is 15.2%; in experiment [2], 20.3%; in experiment [3], 40.3%; in experiment [4], 33.9%; in experiment [5], 20.2%; in [6], 16.9%. For the same molecule, the growth in [7] was -88.2% (active); in experiment [8] it was 9% (active); in [9], 36.6%; in [10] it was 39.8%; in experiment [11], 14.1%; in experiment [12] it was 20%. Moreover, the growth in experiment [13] was 3.95% (active); in [14], 14.2%; in experiment [15] it was 6.04% (active); in experiment [16], 26.7%; in experiment [17] it was 35.9%; in experiment [18], 17.2%. Further, the growth in experiment [19] was 1.95% (active).
